Bioassay records: PubChem BioAssay, several laboratories
CYP2C9 activ = activators of human CYP2C9 | P11712 | recombinant CYP2C9, luciferin-H conversion, luminescence; stronger effect = higher value; factor 1 = untreated enzyme, 0 = blocked | activation factor at 5 µM | hit rate 1.4% among 96,000 | AID 1024;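 active = activation factor of 2 or more for CYP2C9 at a 5 µM dose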;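 note: 0 = sulfaphenazole-blocked wells and 1 = vehicle-only wells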
CYP2C19 act = increases human CYP2C19 enzyme activity. recombinant CYP2C19, luciferin-H EGE luminescence; stronger effect = higher value; 0 = fully inhibited enzyme, 1 = untreated enzyme. P33261. AID 1025. activation factor at 5 µM. 96,000 tested, under 10 active;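 active = activation factor of at least 2 at 5 µM in the primary screen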;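 note: 0 = wells with 2.5 mM tranylcypromine and 1 = vehicle-only wells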
CYP2C19 inhib = human CYP2C19 inhibition | P33261 | CYP2C19 Supersomes, luciferin-H EGE luminescence, 30 min | inhibition, % at 5 µM | hit rate 21% among 96,000 | AID 778;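 active = CYP2C19 inhibition above a set limit at 5 µM in the primary screen, cut at about 50% in these data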;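 note: plate controls were negative control wells for no effect and 2.5 mM tranylcypromine positive control for full effect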
CYP2C9 inhib = blocks human cytochrome P450 2C9; P11712; CYP2C9 Supersomes, luciferin-H conversion, luminescence; inhibition, % at 5 µM; hit rate 20% among 96,000; AID 777;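 active = blocking of liver enzyme CYP2C9 beyond about 50% at 5 µM, limit read from the data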
Cav32 inh = human Cav3.2 channel inhibition, primary screen | AID 449739 | Cav3.2-expressing cells, Fluo-4 calcium fluorescence FDSS; stronger effect = lower value | hit rate 4% among 100,000 | B-score at 10 µM | O95180;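 active = single-dose well whose peak fluorescence ratio is a statistical outlier from its plate by either plate-standardised score or position-corrected B-score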
Active calls of the source: *. Shown are actives, neighbours in structure and some others; about 27% of the full set was active somewhere.

Results for CCC(C)N=CC1=C(O)CC(c2ccccc2)CC1=O (stereo not drawn) ?
CYP2C9 activ: 0.5; CYP2C19 act: 0.5; CYP2C19 inhib: 52*; CYP2C9 inhib: 45; Cav32 inh: 0.72

What do the screens show for `CCOC(=O)CSc1nnnn1-c1cc(OC)ccc1OC`?
CYP2C9 activ: 0.4; CYP2C19 act: 0.3; CYP2C19 inhib: 71*; CYP2C9 inhib: 65*; Cav32 inh: 0.013

Results for CCc1ccccc1NC(=O)Cn1nnc(-c2cccnc2)n1 ?
CYP2C9 activ: 0.9; CYP2C19 act: 0; CYP2C19 inhib: 96*; CYP2C9 inhib: 15; Cav32 inh: 0.16

What do the screens show for `COC(=O)c1cccc(C23CC4(C2)[C@H](CN(Cc2cccnc2)[C@@H]4c2ccccc2)C3c2ccc(C(F)(F)F)cc2)c1` (stereo partly drawn)?
Cav32 inh: -0.72

What do the screens show for `O=C1NN=C(c2ccc(Cl)cc2)CC1c1cccc(Cl)c1` (stereo not drawn)?
CYP2C9 activ: 0.8; CYP2C19 act: 0.3; CYP2C19 inhib: 68*; CYP2C9 inhib: 18; Cav32 inh: -2.7

How did CN(C(=O)c1cccc(Nc2ccc(-c3ccc4c(c3)OCCO4)nn2)c1)C1CCCCC1 do in these assays?
Cav32 inh: -3.8*

What do the screens show for `Cc1ccc2c(c1)c1c(n2CC(O)Cn2c(C)nc3ccccc32)/C(=N\O)CCC1` (stereo not drawn)?
CYP2C9 activ: 0; CYP2C19 act: 0.5; CYP2C19 inhib: 54*; CYP2C9 inhib: 96*; Cav32 inh: -0.015

Results for Cc1ccc(-c2noc(CN(C(=O)CCN3C(=O)c4ccccc4C3=O)C(C)C)n2)cc1 ?
CYP2C9 activ: 0.7; CYP2C19 act: 0.8; CYP2C19 inhib: 24; CYP2C9 inhib: 31; Cav32 inh: -1.6

How did COc1cc(N2CCOCC2)ncn1 do in these assays?
CYP2C9 activ: 1.2; CYP2C19 act: 1.2; CYP2C19 inhib: -19; CYP2C9 inhib: -22; Cav32 inh: -0.047

How did CC(C)(C)NC(=O)C(c1ccccc1)N(C(=O)C1CSC(=O)C1)c1ccccc1 (stereo not drawn) do in these assays?
CYP2C9 activ: 0.9; CYP2C19 act: 0.8; CYP2C19 inhib: 23; CYP2C9 inhib: 12; Cav32 inh: -0.73

Results for CC12C=CC3(CN(Cc4ccccc4)C(=O)C3C1C(=O)NCc1ccco1)O2 (stereo not drawn) ?
CYP2C9 activ: 1; CYP2C19 act: 1; CYP2C19 inhib: -2; CYP2C9 inhib: 2; Cav32 inh: -0.35

How did COc1ccc(-n2c(/C=C(\C)O)nc(=O)c3c(C)cc(C)nc32)cc1 do in these assays?
CYP2C9 activ: 0.7; CYP2C19 act: 1; CYP2C19 inhib: 5; CYP2C9 inhib: 27; Cav32 inh: -0.89

What do the screens show for `O=C(NCC(=O)N(c1ccc(F)cc1)C(C(=O)NCC1CCCO1)c1ccccc1)c1ccco1` (stereo not drawn)?
CYP2C9 activ: 1.1; CYP2C19 act: 0.8; CYP2C19 inhib: 20; CYP2C9 inhib: -14; Cav32 inh: 0.57

Results for COc1ccc(OCCNc2cc(N3CCCCC3)ccc2[N+](=O)[O-])cc1 ?
CYP2C9 activ: 0.5; CYP2C19 act: 0.8; CYP2C19 inhib: 20; CYP2C9 inhib: 49

Results for c1csc(Cc2nn3c(-c4ccncc4)nnc3s2)c1 ?
CYP2C9 activ: 0.2; CYP2C19 act: 0; CYP2C19 inhib: 98*; CYP2C9 inhib: 80*; Cav32 inh: 0.66

What do the screens show for `COc1ccc(C(=O)N(Cc2ccco2)Cc2cccs2)c(O)c1`?
CYP2C9 activ: 0; CYP2C19 act: 0.1; CYP2C19 inhib: 88*; CYP2C9 inhib: 95*; Cav32 inh: -4.8*

Results for CCOc1ccc(CCNC(=O)C2CCCN(c3nn4c(=O)cc(C)nc4s3)C2)cc1 (stereo not drawn) ?
CYP2C9 activ: 0.4; CYP2C19 act: 0.8; CYP2C19 inhib: 22; CYP2C9 inhib: 63*; Cav32 inh: 2.5

Results for CCOC(=O)c1cnc(NCc2ccccc2)nc1C ?
CYP2C9 activ: 0.4; CYP2C19 act: 0.5; CYP2C19 inhib: 51*; CYP2C9 inhib: 62*; Cav32 inh: 0.064

Results for COc1nc(Oc2ccc(=O)[nH]n2)nc(N2CCOCC2)n1 ?
CYP2C9 activ: 1.1; CYP2C19 act: 1.1; CYP2C19 inhib: -10; CYP2C9 inhib: -11; Cav32 inh: -0.18

What do the screens show for `COc1cccc(C2CC(c3ccccc3Cl)n3nnnc3N2)c1` (stereo not drawn)?
CYP2C9 activ: 0.1; CYP2C19 act: 0; CYP2C19 inhib: 100*; CYP2C9 inhib: 89*; Cav32 inh: -0.2

How did CC(/C=N\NC(=O)c1cccnc1)c1ccccc1 (stereo not drawn) do in these assays?
Cav32 inh: -0.0034

How did CSc1ccc(Cl)c(C(=O)OCC(=O)NC2CC2)c1 do in these assays?
CYP2C9 activ: 1.1; CYP2C19 act: 0.8; CYP2C19 inhib: 23; CYP2C9 inhib: -6; Cav32 inh: 0.22

How did O=C(c1cc(-c2ccco2)on1)N1CCCc2ccccc21 do in these assays?
CYP2C9 activ: 2.5*; CYP2C19 act: 0.8; CYP2C19 inhib: 20; CYP2C9 inhib: -155; Cav32 inh: -0.11

What do the screens show for `CC1=C(C(=O)OC(C)C)C(c2cccnc2)C2=C(CCCC2=O)N1` (stereo not drawn)?
CYP2C9 activ: 0.7; CYP2C19 act: 0.5; CYP2C19 inhib: 46; CYP2C9 inhib: 32; Cav32 inh: 0.15

Results for O=C(CCCn1c(=O)[nH]c2ccsc2c1=O)NCc1cccs1 ?
CYP2C9 activ: 0.7; CYP2C19 act: 0.9; CYP2C19 inhib: 7; CYP2C9 inhib: 28; Cav32 inh: 0.2

How did C=CCn1c(SCC(=O)Nc2nnc(CC)s2)nnc1-c1cccnc1 do in these assays?
CYP2C9 activ: 1; CYP2C19 act: 1.1; CYP2C19 inhib: -7; CYP2C9 inhib: 0; Cav32 inh: -0.1

Results for COC(=O)c1c(-c2ccc(F)cc2)csc1NC(=O)c1ccco1 ?
CYP2C9 activ: 0.4; CYP2C19 act: 0.8; CYP2C19 inhib: 17; CYP2C9 inhib: 64*; Cav32 inh: 0.49

How did CCCNS(=O)(=O)c1ccc(OCC(=O)OC)cc1 do in these assays?
CYP2C9 activ: 0.4; CYP2C19 act: 0.5; CYP2C19 inhib: 53*; CYP2C9 inhib: 56*; Cav32 inh: 0.045

How did CCN(CC)CCCNC(=O)c1nn(-c2cccc(OC)c2)c(=O)c2ccccc12 do in these assays?
CYP2C9 activ: 0.7; CYP2C19 act: 1.1; CYP2C19 inhib: -7; CYP2C9 inhib: 29; Cav32 inh: 0.83

What do the screens show for `COc1ccccc1CO/N=C/c1cccn1-c1nccc(N(C)C)c1C#N`?
CYP2C9 activ: 0.1; CYP2C19 act: 0; CYP2C19 inhib: 99*; CYP2C9 inhib: 91*; Cav32 inh: -1.4
